Screening results (PubChem BioAssay)
GAA850 FXN act = increases GAA850 frataxin promoter reporter activity | HEK293 lucGAA850 FXN promoter luciferase reporter, 24 h; percent of 10 µM SAHA response | activation, % at 6 µM | 360,000 compounds, 0.56% hits;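 active = activation above the average of all compounds screened plus 3 SD, cutoff fixed separately per campaign, cut at about 7.5% in these data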;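 note: 0% = DMSO wells and 100% = 10 µM SAHA wells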
HSF1 inhib = HSF1 inhibition; 300,000 compounds, 0.77% hits; activity change, negative = inhibition, % at 7.5 µM (by protocol); NIH3T3-HGL HSE-luciferase, MG132-induced, luminescence 8 h; hits give low values;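 active = more than half of replicate wells show activity change below -50%, luminescence cut by over half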;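 note: luciferase reports HSF-1 transcriptional activity via heat shock element; 0% = median of DMSO wells and -100% = zero luminescence signal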
HSF-1 act = increases HSF-1 driven luciferase reporter signal | NIH3T3-HGL HSF-1 luciferase reporter, MG132, 8 h; 100% = twice DMSO control signal | activation, % at 9 µM | 300,000 compounds, 1.7% hits;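 active = mean replicate activation of at least 50% with a set share of replicates each reaching 50%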;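 note: 0% = median of the neutral control wells and 100% = twice that signal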
AHR act = activates the human aryl hydrocarbon receptor. P35869. AHR-responsive luciferase reporter cells, luminescence. activation, % at 5 µM. 320,000 compounds, 2.5% hits; in the data active = activation above about 47%;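 note: 0% = vehicle wells and 100% = reference agonist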
Target sequence (P35869 whole entry, looked up): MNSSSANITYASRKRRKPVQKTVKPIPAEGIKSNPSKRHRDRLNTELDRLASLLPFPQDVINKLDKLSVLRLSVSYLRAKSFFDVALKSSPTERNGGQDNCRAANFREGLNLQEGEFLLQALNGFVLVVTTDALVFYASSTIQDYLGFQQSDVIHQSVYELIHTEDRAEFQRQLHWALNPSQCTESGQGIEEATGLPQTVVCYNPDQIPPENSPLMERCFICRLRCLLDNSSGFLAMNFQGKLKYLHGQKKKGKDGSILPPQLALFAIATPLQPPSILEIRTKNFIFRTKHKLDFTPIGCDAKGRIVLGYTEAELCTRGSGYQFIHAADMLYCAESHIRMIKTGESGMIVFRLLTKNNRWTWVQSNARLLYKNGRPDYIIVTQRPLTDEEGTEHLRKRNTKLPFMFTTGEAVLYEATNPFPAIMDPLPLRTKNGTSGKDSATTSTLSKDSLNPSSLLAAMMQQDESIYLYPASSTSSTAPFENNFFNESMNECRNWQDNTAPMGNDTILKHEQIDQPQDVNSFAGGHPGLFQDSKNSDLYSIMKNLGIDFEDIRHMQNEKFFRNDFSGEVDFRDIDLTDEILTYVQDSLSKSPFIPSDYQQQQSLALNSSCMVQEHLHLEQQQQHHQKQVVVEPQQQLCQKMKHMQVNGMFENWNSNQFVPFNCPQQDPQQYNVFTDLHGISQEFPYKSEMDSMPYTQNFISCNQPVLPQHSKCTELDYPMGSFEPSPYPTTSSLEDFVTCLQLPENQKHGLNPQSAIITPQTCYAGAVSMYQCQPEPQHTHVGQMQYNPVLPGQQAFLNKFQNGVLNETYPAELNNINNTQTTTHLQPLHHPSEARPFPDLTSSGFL
DAX1 inh = NR0B1 (DAX1) inhibition | HEK293 Gal4-DAX1 luciferase reporter, luminescence | inhibition, % at 6.75 µM | AID 504766 | P51843 | 340,000 compounds, 0.99% hits;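 active = inhibition above the mean over all tested compounds plus 3 SD, cut at about 4.2% in these data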;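 note: 0% = DAX1-transfected cells with DMSO and 100% = empty-vector control cells with DMSO; inhibition shows as a rise in luminescence from relieved DAX1 repression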
Numbers without * were called inactive; ? = inconclusive; nt = no result shown. This is a sample that favours compounds with a hit; in the whole collection about 5.4% have one here.

SMILES | GAA850 FXN act | HSF1 inhib | HSF-1 act | AHR act | DAX1 inh
CCSc1nnc(CNc2ccc(C)cc2)n1C | 3 | -2 | -7 | 75* | 2
O=C(NCCc1ccccc1)c1ccc2c(c1)OCCO2 | -16 | -66* | -69 | -25 | -5
CC(C)C(NS(=O)(=O)c1cccc2nsnc12)C(=O)NC1CCCCC1C (centres undefined) | 0 | -4 | 6 | -1 | 0
Cc1ccc(-c2nsc(SCC(=O)Nc3ccc4c(c3)OCO4)n2)cc1 | 0 | -4 | 26 | 30 | 0
CCc1cccc(Nc2cc(C)nc3nc(C)nn23)c1 | -3 | -2 | -3 | 4 | 4.3*
CCCC(=O)NCCc1cc(OC)c(OC)cc1Br | -1 | -6 | 10 | 17 | -1
CCc1nc(CNC(=O)C2CCC(=O)N(Cc3cccc(OC)c3)C2)no1 (centres undefined) | 0 | 2 | 1 | -2 | 0
Cc1cc(NC(=O)c2cccc(Cl)c2)n[nH]1 | 3 | 12 | 3 | 71* | 1
Cc1c(Br)c([N+](=O)[O-])nn1CC(=O)Nc1cccc2nonc12 | -1 | 2 | 23 | 7 | -1
CCOCCCN(C(=O)c1snc(C(N)=O)c1N)C(C(=O)NCCC(C)C)c1ccc(F)cc1 (centres undefined) | -1 | 26 | 53* | 1 | -1
Cc1ccc(C)c(NC(=O)c2ccccc2O)c1 | 3 | 4 | -7 | 39 | 0
Cc1nc(Nc2ccccc2)sc1-c1ccccc1 | 6 | 46 | 59* | 72* | 3
CCn1cnc2cc(NCc3cccs3)ccc21 | 5 | 6 | 2 | 8 | -1
C#Cc1ccc(NC(=O)C2(C)CCN2C(=O)C2(c3ccccc3)CCCC2)cc1 (centres undefined) | 0 | nt | nt | nt | nt
CN(C)C(CNC(=O)c1ccco1)c1cccs1 (centres undefined) | 0 | 1 | 0 | 0 | 0
Cc1ccc(/C=C2\SC(=S)N(CCC(=O)NNS(=O)(=O)c3ccc(C)cc3)C2=O)cc1 | 2 | 15 | 64* | 0 | -1
COc1ccccc1NC(=O)CSc1ccc2nnc(-c3ccncc3)n2n1 | -1 | -2 | 10 | 27 | 0
COc1ccc(N=Nc2[nH]c3ccc(C)cc3c2O)cc1 | 3 | -2 | -4 | 69* | 0
COc1ccc(NC(=O)c2[nH]c(C)c(C(C)=O)c2C)cc1S(=O)(=O)Nc1ccc(Br)cc1 | 1 | 37 | 89* | 13 | 2
COc1ccc(-n2sc3c(c2=S)-c2cc(OC)ccc2NC3(C)C)cc1 | 2 | -3 | 5 | 66* | 1
CCC(C(=O)NCCCN1CC(C)CC(C)C1)n1ncn2c(cc3occc32)c1=O (centres undefined) | 0 | -3 | -7 | 1 | 0
COc1cc(/C=N/NC(N)=O)cc(Br)c1OCc1ccccc1C | 4 | 2 | 19 | 26 | 1
CCOC(=O)c1cnc(SCC#N)nc1N | 2 | -6 | 8 | 1 | 6.9*
Nc1nc(Nc2ccccc2)nc(NCc2ccco2)c1[N+](=O)[O-] | 7 | -11 | 5 | 2 | -3
O=C(CN1CCCCC1CO)c1ccc(OC(F)F)cc1 (centres undefined) | 1 | 4 | 2 | 1 | 4.5*
SMILES | GAA850 FXN act | HSF1 inhib | HSF-1 act | AHR act | DAX1 inh
O=c1ccnc(SCn2nnc3ccccc3c2=O)[nH]1 | -5 | 3 | -10 | 6 | 0
COc1ccc(-c2ccc(C(=O)NCc3ccc(N4CCN(C)CC4)cc3)c3occc23)c(C)c1 | 1 | nt | nt | nt | nt
Nc1ccccc1-c1nnc(-c2ccccc2N)n1N | 3 | 9 | 12 | 48* | 2
Cc1ccc(C2CCN(C(=S)NC3CCCCC3)C2)cc1 (centres undefined) | -2 | -2 | -14 | 4 | 0
COc1cc(/C=N/NC(=O)c2ccc(CSc3nncn3C)cc2)ccc1OCC(=O)N1CC(C)OC(C)C1 (centres undefined) | 1 | -2 | -4 | 1 | -1
Cc1cc(C(=O)Nc2ccc(Cl)cc2)c(C)n1-c1ccccc1 | -13 | -90* | -92 | -10 | nt
O=C(CSc1nc2c(c(=O)[nH]1)CCC2)Nc1ccc(F)cc1 | 1 | 25 | 68* | 3 | 0
CSc1nc(O)c(/C=C2\C=Nc3ccccc32)[nH]1 | 5 | 10 | 28 | 76* | 1
C[C@H](NC(N)=O)C(=O)N1CCN(S(=O)(=O)c2ccc3ccccc3c2)CC1 | 3 | 0 | 11 | 0 | 0
CC(=O)Nc1sc(C)c(C)c1C(=O)OCC(=O)NCc1ccc(F)cc1 | -1 | nt | nt | 1 | 1
O=C/C=C/c1c(-c2ccccc2)cc2oc3ccccc3cc1-2 | 1 | 52 | ? | 20 | -1
CN(C)c1ccc(C(CNS(=O)(=O)c2ccc(F)c(F)c2)c2c[nH]c3ccccc23)cc1 (centres undefined) | 1 | -1 | -5 | 68* | 0
Cc1[nH]n(-c2ccccc2)c(=O)c1/C=C1\C=NN=C1c1ccccc1 | 1 | 9 | 45 | 5 | -1
Cc1cc(C)nc(/N=C(\N)N2CCc3ccccc32)n1 | 6 | 9 | 19 | 54* | 1
O=C(N/N=C1\CC(c2ccccc2)Oc2ccccc21)c1cccnc1 (centres undefined) | -1 | 12 | 13 | 36 | -1
O=C(COC(=O)C1(c2ccc(F)cc2)CCCC1)N1CCc2ccccc21 | 2 | 14 | 36 | 3 | 0
COCCNc1c(-c2ccc(OC)cc2)nc2ccc(Cl)cn12 | 7 | 18 | 49 | 5 | -1
Cc1ccc(NC(=O)c2ccc3nc[nH]c3c2)cc1C | 3 | 16 | 31 | 64* | 2
CC(=O)c1c(C)oc2ccc(NS(=O)(=O)c3ccc(C)cc3)cc12 | 0 | 10 | 15 | 10 | 3
CCOC(=O)N1CCN(S(=O)(=O)N2CCCC(C(=O)NCc3ccccc3Cl)C2)CC1 (centres undefined) | -2 | -53* | -64 | 2 | 1
COc1ccccc1CNC(=O)c1csc(Cc2ccc(Cl)cc2)n1 | -1 | 62 | 100* | 6 | 0
O=C(CN1CCN(C(=O)c2ccccc2F)CC1)Nc1ccc(Br)cc1 | -2 | 1 | -18 | 56* | 1
CCn1cc(CN2CCN(Cc3ccccc3)C(CCO)C2)c2ccccc21 (centres undefined) | -7 | -1 | 8 | 9 | 4.2*
O=C(c1cnn(-c2cccc(F)c2)c1)c1ccccc1O | -1 | 4 | -1 | 5 | 5.0*
COc1ccc(-c2[nH]c(-c3cccc(OC)c3)nc2SCC(=O)NC2CCCC2)cc1 | -1 | 1 | -13 | 65* | -1
CCOc1cccc(/C=C/c2ccc3cccc(O)c3n2)c1OC | 5 | 122 | 143* | 76* | 1
N#C/C(=C\c1ccc(Cl)cc1)c1nc2ccccc2o1 | 0 | 62 | 75* | 21 | 2
CCOc1ccc(CCNC(=O)c2cc(=O)[nH]c3ccc(S(=O)(=O)N(CC)CC)cc23)cc1OCC | 3 | -10 | -9 | -1 | 1
FC(F)(F)c1ccc(C2Nc3cccc4cccc(c34)N2)cc1 | 1 | nt | nt | nt | -1
